Results as given in the supplement of paper PMC8540655.

The compounds below were run on Aedes aegypti larvae (assay: larval motility relative to same well at 0 h (fraction); higher = more motile (less active compound), active = 0.4 or less). Details: 10 µM; 2 h.
Procedure: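 MMV Pandemic Response Box compounds were tested at 10 µM (1% v/v DMSO) on Aedes aegypti larvae (18-24 h after hatching, about 10 per well, 96-well plates). Motility was quantified with INVAPP (200-frame movies) at 0, 2 and 24 h. Each well's motility was divided by its own 0 h score, and the median of 3 independent screens is reported.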

Compound | larval motility
C[N+]1(C)CCCC(OC(=O)C(O)(c2ccccc2)c2ccccc2)C1 (centres undefined) | 0.776 (inactive)
COc1cc(C(C)(C)CCCC(C)C)cc(OC)c1OC | 1.11 (inactive)
CN1C(=O)C(c2ccccc2)C(=O)N(c2ccccc2)c2cc(C(F)(F)F)ccc21 (centres undefined) | 0.796 (inactive)
C[C@@]1(O)[C@H](O)[C@@H](CO)O[C@H]1n1ccc2c(N)ncnc21 | 0.65 (inactive)
CC(C)Oc1cccc(NC(=O)c2ccccc2C(F)(F)F)c1 | 0.405 (inactive)
COC(=O)Nc1nc2ccccc2[nH]1 | 0.867 (inactive)
CCN1CCN(Cc2nc3ccc([N+](=O)[O-])cc3c(=O)n2-c2ccccc2F)CC1 | 0.54 (inactive)
NC1(C(=O)O)CCP(=O)(O)CC1 (centres undefined) | 0.238 (active)
O=C(NC12CC3CC(CC(C3)C1)C2)c1cc2ccccc2[nH]1 | 0.685 (inactive)
Nc1c(C(=O)NCc2ccco2)c2nc3ccccc3nc2n1CCN1CCCCC1 | 0.782 (inactive)
CCCCc1ccc(C(=O)O)nc1 | 0.853 (inactive)
COc1ccccc1CN[C@H]1C2CCN(CC2)[C@H]1C(c1ccccc1)c1ccccc1 | 0.829 (inactive)

Same assay, conditions: 10 µM; 24 h

Compound | larval motility
C[N+]1(C)CCCC(OC(=O)C(O)(c2ccccc2)c2ccccc2)C1 (centres undefined) | 0.656 (inactive)
COc1cc(C(C)(C)CCCC(C)C)cc(OC)c1OC | 1.04 (inactive)
CN1C(=O)C(c2ccccc2)C(=O)N(c2ccccc2)c2cc(C(F)(F)F)ccc21 (centres undefined) | 0.84 (inactive)
C[C@@]1(O)[C@H](O)[C@@H](CO)O[C@H]1n1ccc2c(N)ncnc21 | 0.788 (inactive)
CC(C)Oc1cccc(NC(=O)c2ccccc2C(F)(F)F)c1 | 0.543 (inactive)
COC(=O)Nc1nc2ccccc2[nH]1 | 0.986 (inactive)
CCN1CCN(Cc2nc3ccc([N+](=O)[O-])cc3c(=O)n2-c2ccccc2F)CC1 | 2.49 (inactive)
NC1(C(=O)O)CCP(=O)(O)CC1 (centres undefined) | 1.44 (inactive)
O=C(NC12CC3CC(CC(C3)C1)C2)c1cc2ccccc2[nH]1 | 1.27 (inactive)
Nc1c(C(=O)NCc2ccco2)c2nc3ccccc3nc2n1CCN1CCCCC1 | 0.543 (inactive)
CCCCc1ccc(C(=O)O)nc1 | 0.63 (inactive)
COc1ccccc1CN[C@H]1C2CCN(CC2)[C@H]1C(c1ccccc1)c1ccccc1 | 0.616 (inactive)
